Experimental data as given in PubChem BioAssay (EPA / NIEHS).
Results filed as inconclusive are left out. The source made the active and inactive calls. Rule for the calls, unless noted: active = hit-call score of the fitted dose curve at least 0.9, where 1 is the maximum; inactive = score below 0.9.

Assays:
[1] = CCTE_Mundy_HCI_Cortical_NOG_NeuriteLength: CCTE's Neurite Outgrowth Assay in rat cortical cells for Neurite Length, Mundy Lab (AID 2284213);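 note: neurites imaged about 48 to 50 h after chemical exposure began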
How it was run: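 Neurite length was read by high-content imaging of βIII-tubulin-labelled neurites in rat primary cortical cultures. Activity was fitted relative to DMSO.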

[2] = CCTE_Mundy_HCI_Cortical_Synap_Neur_Matur_NeuriteSpotCountPerNeuron: CCTE's Synaptogenesis and Neurite Maturation Assay in rat cortical cells for Neurite Spot Count per Neuron Count, Mundy Lab (AID 2284215)
How it was run: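 Read-out: neurite-associated synaptophysin puncta per neuron, imaged by high-content analysis after MAP2, synaptophysin and Hoechst staining. Rat primary cortical cultures, dosed DIV 7 through DIV 12; DMSO served as baseline.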

[3] = CCTE_Mundy_HCI_Cortical_Synap_Neur_Matur_NeuriteCount: CCTE's Synaptogenesis and Neurite Maturation Assay in rat cortical cells for Neurite Count, Mundy Lab (AID 2284222)
How it was run: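 Primary rat cortical cells were plated, treated with AraC at DIV 5, then exposed to chemicals from DIV 7 through DIV 12. After fixation and immunostaining for MAP2 and synaptophysin, imaging quantified neurites, with DMSO as the negative control.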

[4] = CCTE_Mundy_HCI_Cortical_Synap_Neur_Matur_CellBodySpotCount: CCTE's Synaptogenesis and Neurite Maturation Assay in rat cortical cells for Cell Body Spot Count, Mundy Lab (AID 2284223)
How it was run: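 Read-out: cell body-associated synaptophysin puncta per neuron, imaged after MAP2, synaptophysin and Hoechst staining. Rat cortical cells, AraC DIV 5, chemical dosing DIV 7, fixation DIV 12. Activity fitted in positive direction relative to DMSO baseline.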

[5] = CCTE_Mundy_HCI_hNP1_Pro_ResponderAvgInten: CCTE's Proliferation Assay in human neuroprogenitor cells, Mundy Lab (AID 2284224; active = hit-call score of the fitted dose curve at least 0.9, where 1 is the maximum;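 note: human neural progenitor cells hNP1 derived from WA09 embryonic stem cells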)
How it was run: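 Human neuroprogenitors (hNP1, WA09 lineage) receive test chemical after 40 to 44 hours of attachment. A four-hour BrdU pulse begins twenty hours later, followed by fixation and high content imaging; signal is referenced to DMSO controls.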

[6] = UKN2_HCS_IMR90_cell_viability: Viability Assessment in the University of Konstanz (UKN) Leist Lab Neural Crest Cell Migration Assay in human induced IMR90 Pluripotent Stem Cells (UKN2) (AID 2284233);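 note: viability of neural crest cells differentiated from IMR90 iPSC measured by calcein-AM fluorescence imaging; cells exposed to compound for 24 h after a 24 h migration phase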
How it was run: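 iPSC-derived (IMR90) neural crest cells seeded around silicone stoppers on PLO/laminin/fibronectin; after 24 h migration in N2-S with EGF/FGF, chemical added for 24 h. Calcein-AM/Hoechst stained 30 min, high-content imaged; bidirectional fit versus DMSO.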

[7] = CCTE_Mundy_HCI_Cortical_NOG_NeuronCount: CCTE's Neurite Outgrowth Assay in rat cortical cells for Neuron Count, Mundy Lab (AID 2284236; active = hit-call score of the fitted dose curve at least 0.9, where 1 is the maximum;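 note: neurons counted by imaging betaIII-tubulin and Hoechst stained cortical cells; cells exposed to compound for about 48 hours before fixation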)
How it was run: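 Read-out: neuron number by high-content imaging of betaIII-tubulin (Alexa Fluor-488) and Hoechst-labelled rat primary cortical cells.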

[8] = CCTE_Mundy_HCI_Cortical_NOG_BPCount: CCTE's Neurite Outgrowth Assay in rat cortical cells for Branch Point Count, Mundy Lab (AID 2284237);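 note: branch points counted about two days after chemical exposure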
How it was run: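 Measured 50.33 h after dosing, this morphology endpoint uses rat primary cortical cultures labelled for betaIII-tubulin. Branch points are quantified by high-content imaging, with DMSO as negative control and baseline.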

[9] = CCTE_Mundy_HCI_hNP1_Casp3_7: CCTE's Caspase-Glo 3/7 Assay in human neuroprogenitor cells for Apoptosis, Mundy Lab (AID 2284240)
How it was run: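 Neuroepithelial-lineage stem cells from WA09 embryonic cells were treated with chemicals after 40–44 h of culture. Twenty-four hours later, caspase-3/7 activation was detected luminescently after a 30 min room-temperature reagent step, with DMSO as baseline.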

[10] = CCTE_Mundy_HCI_hNP1_CellTiter: CCTE's Cell Titer-Glo 2 Assay in human neuroprogenitor cells for Viability, Mundy Lab (AID 2284241; active = hit-call score of the fitted dose curve at least 0.9, where 1 is the maximum)
How it was run: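 Measures ATP content in human neural progenitors derived from WA09 embryonic cells. Read-out at 26.5 hours after dosing, with DMSO serving as the negative control and baseline.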

[11] = CCTE_Mundy_HCI_Cortical_Synap_Neur_Matur_NeuronCount: CCTE's Synaptogenesis and Neurite Maturation Assay in rat cortical cells for Neuron Count, Mundy Lab (AID 2284242; active = hit-call score of the fitted dose curve at least 0.9, where 1 is the maximum;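 note: hits reduce neuron count versus DMSO baseline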)
How it was run: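 Neuron number was scored by automated high-content imaging of Hoechst- and MAP2-labelled rat primary cortical cells. Glial growth was arrested with AraC at DIV 5, compounds were applied from DIV 7, and cultures ended at DIV 12.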

[12] = IUF_NPC2c_oligodendrocyte_migration_120hr: Leibniz Research Institute for Environmental Medicine (IUF) 120-hour Neural Progenitor Cell Migration Assay for Oligodendrocyte Migration (NPC2c) (AID 2284297);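 note: O4-positive oligodendrocyte migration distance divided by radial glia migration distance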
How it was run: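 hNPC spheres (GW 16-19 cortex), PDL/laminin, DMEM/F12 3:1 + 1% N2, 37C. Dosing day 0–5, half feed day 3, DMSO ≤0.1%. Fixed 120 h; O4 ICC + Hoechst, HCI. Readout: mean oligodendrocyte distance from sphere edge / radial glia distance.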

[13] = IUF_NPC2a_radial_glia_migration_72hr: Leibniz Research Institute for Environmental Medicine (IUF) 72-hour Neural Progenitor Cell Migration Assay for Radial Glia Migration (NPC2a) (AID 2284299)
How it was run: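 Primary hNPC spheres, fetal brain GW 16-19, on PDL/laminin; DMEM/F12 3:1 + 1% N2. Compound dosed day 0, 7 conc. + SC, half-medium refresh day 3. 72 h brightfield, migration distance core-to-front (um), 4 directions averaged.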

[14] = IUF_NPC2b_neuronal_migration_120hr: Leibniz Research Institute for Environmental Medicine (IUF) 120-hour Neural Progenitor Cell Migration Assay for Neuron Migration (NPC2b) (AID 2284300)
How it was run: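 hNPC spheres, PDL/laminin, DMEM:F12 3:1 + 1% N2, 37C/5% CO2; 7 concentrations + solvent control (DMSO ≤0.1%), 5 d exposure, half-feed day 3. Fix 120 h, TUBB3 ICC, HCI: mean neuron migration distance ÷ glia distance.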

[15] = IUF_NPC3_neuronal_differentiation_120hr: Leibniz Research Institute for Environmental Medicine (IUF) 120-hour Neuronal Differentiation Assay (NPC3) (AID 2284301)
How it was run: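 Primary human fetal neural progenitor spheres (GW 16-19, 0.3 mm) plated on poly-D-lysine/laminin in N2 medium, exposed from day 0 for 120 h with half-medium refresh at day 3. TUBB3+ cells as percent of Hoechst nuclei in migration area; DMSO baseline.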

[16] = IUF_NPC5_oligodendrocyte_differentiation_120hr: Leibniz Research Institute for Environmental Medicine (IUF) 120-hour Oligodendrocyte Differentiation Assay (NPC5) (AID 2284304; active = hit-call score of the fitted dose curve at least 0.9, where 1 is the maximum;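 note: primary human fetal neural progenitor spheres plated to migrate and differentiate; share of O4-positive cells among Hoechst nuclei found by CNN image analysis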)
How it was run: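 hNPC spheres, fetal cortex GW 16-19; PDL/laminin, DMEM:F12 3:1 + 1% N2, 37C/5% CO2; 7 concentrations + solvent control, 5 d exposure, half-change day 3. Readout: %O4+ of Hoechst+ nuclei in migration area, CNN classification; DMSO baseline.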

[17] = IUF_NPC4_neurite_area_120hr: Leibniz Research Institute for Environmental Medicine (IUF) 120-hour Neuronal Morphology Assay for Neurite Area (NPC4) (AID 2284305; active = hit-call score of the fitted dose curve at least 0.9, where 1 is the maximum)
How it was run: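 Human fetal cortex-derived neural progenitor spheres (0.3 mm, GW 16-19) plated on poly-D-lysine/laminin in N2 differentiation medium and exposed from day 0 for 120 h across 7 concentrations plus solvent control. Neurite area is mean pixel area per TUBB3-positive neuron via skeletonization, analysed relative to DMSO.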

[18] = IUF_NPC2-5_cytotoxicity_72hr: Cytotoxicity Assessment at 72 hours in the Leibniz Research Institute for Environmental Medicine (IUF) Neural Progenitor Cell Migration and Differentiation Assay for Cytotoxicity (NPC2-5) (AID 2284306; active = hit-call score of the fitted dose curve at least 0.9, where 1 is the maximum;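 note: LDH release into supernatant measured by resorufin fluorescence marking membrane damage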)
How it was run: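 Human fetal (GW 16-19) neural progenitor spheres, 0.3 mm, plated on poly-D-lysine/laminin in N2 differentiation medium and exposed from day 0 to 7 concentrations plus solvent control (DMSO ≤0.1%). LDH-dependent resazurin-to-resorufin fluorescence in supernatant at 72 h.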

[19] = IUF_NPC2-5_cytotoxicity_120hr: Cytotoxicity Assessment at 120 hours in the Leibniz Research Institute for Environmental Medicine (IUF) Neural Progenitor Cell Migration and Differentiation Assay (NPC2-5) (AID 2284307; active = hit-call score of the fitted dose curve at least 0.9, where 1 is the maximum;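 note: LDH released into supernatant as membrane damage marker via resorufin fluorescence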)
How it was run: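 hNPC spheres on PDL/laminin, N2 medium, 37C; 7 concs + solvent control, DMSO ≤0.1%; 5-day exposure, half medium changed day 3. LDH in supernatant at 120 h, resazurin→resorufin fluorescence, gain-of-signal.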

[20] = IUF_NPC2-5_cell_number_120hr: Cell Number Assessment at 120 hours in the Leibniz Research Institute for Environmental Medicine (IUF) Neural Progenitor Cell Migration and Differentiation Assay (NPC2-5) (AID 2284308);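 note: count of Hoechst-stained nuclei in migration zone around plated human neural progenitor spheres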
How it was run: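 Hoechst-stained nuclei within the migration area were counted by automated high content imaging after 120 h. Single hNPC spheres differentiated on poly-D-lysine/laminin in DMEM/F12 (3:1) with 1% N2, compound present throughout, DMSO ≤0.1%.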

[21] = IUF_NPC2-5_viability_120hr: Viability Assessment at 120 hours in the Leibniz Research Institute for Environmental Medicine (IUF) Neural Progenitor Cell Migration and Differentiation Assay (NPC2-5) (AID 2284312)
How it was run: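 Human fetal (GW 16-19) neural progenitor spheres of 0.3 mm were plated on poly-D-lysine/laminin in N2 differentiation medium and exposed from day 0 for 120 h, with half-medium refresh at day 3. Viability was read as alamar blue resazurin-to-resorufin fluorescence against DMSO.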

[22] = IUF_NPC1_cytotoxicity_72hr: Cytotoxicity Assessment at 72 hours in the Leibniz Research Institute for Environmental Medicine (IUF) Neural Progenitor Cell Proliferation Assay (NPC1) (AID 2284332; active = hit-call score of the fitted dose curve at least 0.9, where 1 is the maximum;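 note: rising LDH signal means more cytotoxicity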)
How it was run: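 Spheres of primary human neural progenitors are plated one per well on day 0 in growth-factor medium and dosed at once. After three days at 37C, supernatant LDH is measured fluorimetrically via resazurin reduction.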

[23] = CCTE_Mundy_HCI_iCellGluta_NOG_NeuronCount: CCTE's Neurite Outgrowth Assay in iCellGluta cells for Neuron Count, Mundy Lab (AID 2284340; active = hit-call score of the fitted dose curve at least 0.9, where 1 is the maximum;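 note: cells fixed about 48 h after compound addition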)
How it was run: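 Neuron count read by automated high-content imaging of Hoechst 33342 and betaIII-tubulin/Alexa Fluor-488 labelling in human iPSC glutamatergic neurons. Activity fitted relative to DMSO.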

[24] = CCTE_Mundy_HCI_iCellGluta_NOG_NeuriteCount: CCTE's Neurite Outgrowth Assay in iCellGluta cells for Neurite Count, Mundy Lab (AID 2284342; active = hit-call score of the fitted dose curve at least 0.9, where 1 is the maximum;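 note: chemical exposure about 48 hours starting 2 hours after plating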)

Measured: AC50

CC(CNC(=S)[S-])NC(=S)[S-].[Zn+2] (centres undefined)
active: [1] 27.6 µM | [2] 50 µM | [3] 76.9 µM | [7] 19.2 µM | [8] 22.2 µM | [9] 11.1 µM | [11] 82.3 µM | [17] 39.2 µM | [18] 60.5 µM | [19] 9.92 µM | [20] 50 µM | [23] 12.7 µM | [24] 21.2 µM
inactive: [4] | [5] | [6] | [10] | [12] | [13] | [14] | [15] | [16] | [21] | [22]
